# Screens deposited in PubChem BioAssay by Broad Institute.
# These entries were drawn from the full list.
# aSyn UTR act: Activators working through SNCA 5'UTR binding (MLPCN); alpha-synuclein 5'UTR reporter, activators screen; activity score, % (tested at 7.5 µM), hits read low; 300,000 tested, 7.1% active; AID 1814; in the data active = activity score below about -60%
# The depositor's hits bear a star.
SMILES,aSyn UTR act
Cn1c(O)c(N=NC(=O)c2ccccc2O)c2ccccc21,-103*
COC(=O)N(C)c1nc2ccccc2s1,-77*
Fc1c(F)c(C(F)(F)F)c(F)c(F)c1N/N=C\c1cccs1,-73*
c1coc(CN2CN=C(Nc3nc4ccccc4s3)NC2)c1,-81*
CC(C)c1ccccc1NC(=O)COC(=O)CCN1C(=O)/C(=C\C=C\c2ccccc2)SC1=S,73
O=C(NC(=S)Nc1ccccc1O)c1ccccc1Cl,-127*
Cc1ccc(-c2csc(Cc3nc(-c4ccc5c(c4)CCC(=O)N5)cs3)n2)cc1,-124*
O=C(NCCCN1CCCCC1)c1ccc2c(=O)n(CCc3ccccc3)c(=O)[nH]c2c1,-82*
CCn1c(SCc2nc3ccccc3s2)nnc1-c1cccs1,-160*
Cc1cc(Nc2ccccc2)nc(-c2ccccc2O)n1,-101*
CC1CCN(C(=O)c2ccc3ccccc3c2)CC1,-152*
COc1ccc(C(=O)COc2ccccc2N2C(=O)C3C4C=CC(C4)C3C2=O)cc1 (stereo unspecified),-82*
Cc1cc(C)cc(C(=O)O/N=C(\N)c2ccc(Br)cc2)c1,-83*
Cc1ccnc(NC(=S)NC(=O)c2cccs2)c1,-270*
c1ccc2c(NCCc3c[nH]c4ccccc34)c3ccccc3nc2c1,-549*
O=C(Nc1ccc(Cl)cc1)C1C2CCCCC21 (stereo unspecified),-150*
Cc1ccc(NC(=O)O/N=C/c2ccc(F)cc2)cc1,-131*
COc1ccc(/C=N/n2cc(-c3ccccc3)nc2N)cc1,-134*
Nc1nc(-c2ccccc2)cc(-c2ccccc2O)n1,-123*
Cc1csc(NC(=O)c2oc3ccccc3c2C)n1,-68*
Fc1ccc(NC(=S)Nc2nccs2)cc1,-128*
Clc1ccc(/C=N/Nc2nnc(Cl)c3ccccc23)cc1,-165*
O=C(CC1Sc2ccccc2NC1=O)c1ccc(Br)cc1 (stereo unspecified),-218*
Cc1[nH]c2ccccc2c1/C=C/c1nc2ccccc2c(=O)[nH]1,-98*
Cc1ccc(-c2csc3nc(-c4ccncc4)[nH]c(=O)c23)cc1,-86*
SMILES,aSyn UTR act
COc1cc(C(=O)Nc2ccc3c(c2)OCCO3)ccc1OC(C)C,-163*
NNc1nc2c(-c3ccc(Cl)cc3)nnn2c2ccccc12,-92*
Cc1ccc(C(=O)Nc2ccc3c(c2)OCO3)cc1Cl,-123*
COc1c(C)cccc1C(=O)Nc1ccc(N2CCN(S(C)(=O)=O)CC2)cc1,-146*
CC(=O)c1cccc(NC(=S)NC(=O)c2ccc(C)cc2)c1,-83*
CSc1ccccc1C(=O)Nc1ccc2c(c1)CCC2,-135*
COc1ccccc1C(=O)Nc1nc2ccccc2[nH]1,100
Cc1ccc(SCC(=O)Nc2nccs2)cc1,-107*
Cc1cc2nc(-c3cccnc3SCC(=O)NCc3ccco3)[nH]c2cc1C,-145*
O=C(CN1C(=O)S/C(=C\C=C\c2ccccc2)C1=O)N1CCOCC1,-126*
CCC(C)NC(=O)CSc1nc2ccsc2c(=O)n1NC(=O)c1ccccc1 (stereo unspecified),-67*
CCC(=O)c1ccc(OCC(O)Cn2nnc3ccccc32)cc1 (stereo unspecified),-74*
COc1ccc(CCNC(=O)Nc2ccccc2[N+](=O)[O-])cc1,-130*
COc1ccc2oc(=O)c(-c3csc(Nc4ccc(O)cc4)n3)cc2c1,-70*
Cc1ccc(CNC(=O)NCc2ccccc2)cc1,-63*
CN(C)c1ccc(NC(=O)c2ccc(N3CCOCC3)nc2)cc1,-62*
COc1ccc(N2Nc3n[nH]c(N)c3N2)cc1,-73*
O=C(NC(=S)Nc1ccc2ncccc2c1)c1ccccc1,-137*
O=C(CSc1ncnc2ccccc12)N1CCCC1,-67*
CSc1nc(N(C)NC(=O)c2ccc(Cl)cc2)c2ccccc2n1,93
CN(C(=O)c1cccc(N2C(=O)C3C4C=CC(C4)C3C2=O)c1)C1CCCCC1 (stereo unspecified),-102*
COc1ccc(-n2c(C)nc3c(cnn3-c3ccc(C)c(C)c3)c2=O)cc1,-85*
Clc1ccc(-n2nnc(-c3ncc[nH]3)n2)cc1Cl,-171*
Oc1ccc(NC(=S)N=Nc2c(O)[nH]c3ccccc23)cc1,-131*
Cc1cccc2c1cnn2C(=O)Nc1cc(F)ccc1F,-178*
SMILES,aSyn UTR act
Cn1cc([N+](=O)[O-])c(C(=O)Nc2sc3c(c2C#N)CCC3)n1,64
CN(C)S(=O)(=O)c1ccc(C(=O)Nc2ccccn2)cc1,-70*
CCN(/C=N/c1sc2c(c1C#N)CCCCC2)CC,-142*
CCOc1ccc(/C=C2/SC(=O)NC2=S)cc1,-95*
Cc1ccc(C(=O)Nc2ccc(N3CCOCC3)nc2)cc1,-71*
Cc1ccc(Cl)cc1Nc1nc(-c2sc(NC(=O)c3ccccc3)nc2C)cs1,-94*
CCCNC(=O)C1CC(=O)N(c2ccc(OCc3ccc(Cl)cc3)cc2)C1 (stereo unspecified),-108*
CCOC(=O)c1c(C)[nH]c2c1cc(O)c1ccccc12,-189*
CC(=O)c1ccc(NC(=O)CN(c2c(C)cccc2C)S(C)(=O)=O)cc1,-131*
CC(=O)c1c(C)nc(-c2ccc(Cl)cc2)nc1N=CN(C)C,-128*
c1ccc(Nc2nc3ccccc3n3nnnc23)cc1,-75*
Cc1ccc(NC(=O)Nc2ccc(Cl)c(Cl)c2)nc1,-90*
O=C(Nc1ccc(N2CCCCCC2)cc1)c1ccccc1Cl,-252*
COc1ccc2nc(N3CCCC(C(=O)NCCc4ccc(OC)c(OC)c4)C3)sc2c1 (stereo unspecified),-87*
COc1cccc(C(=O)Nc2ccc(NC(=O)C3CC3)cn2)c1,-157*
COc1ccc(NCc2ccc(OC)c(OC)c2)cc1,-105*
CCn1c(C)c(C)c2cc(C(=O)NC3CCCCCC3)ccc21,-87*
COc1cccc(N=Nc2c(C)[nH]n(-c3ccccc3)c2=O)c1,-145*
O=C(Nc1cc([N+](=O)[O-])ccc1O)c1cccc([N+](=O)[O-])c1,-96*
CN(C)c1ccc(/C=C/C(=O)c2ccccc2)cc1[N+](=O)[O-],-195*
CN(C)S(=O)(=O)c1ccc(C(=O)Nc2nnc(-c3ccc4c(c3)CCCC4)o2)cc1,69
COc1ccc(OC(=O)Nc2ccccc2)cc1,-92*
CCOc1ccc(NC(=S)NC(=O)/C=C/c2ccco2)cc1,-91*
COc1ccc(OCc2cc(C(=O)N3CCOCC3)no2)c(Cl)c1,-82*
Cc1cc(/C=C2/NC(=O)N(c3ccccc3)C2=O)c(C)n1-c1cccnc1,-149*
SMILES,aSyn UTR act
Cc1ccc(C(=O)Nc2nnc(-c3ccncc3)o2)cc1,-82*
O=C(Nc1ccccc1C(=O)NCCc1ccccc1)c1cnccn1,-68*
CCC1=NN2C(=N)/C(=C\c3ccc(OCCOc4ccccc4)c(OC)c3)C(=O)N=C2S1,-125*
O=S(=O)(c1ccc(-c2nnc(SCc3nnc(-c4ccccc4)o3)o2)cc1)N1CCCC1,-117*
NS(=O)(=O)c1ccc(NC(=O)Nc2ccc3c(c2)OCO3)cc1,-118*
O=[N+]([O-])c1ccc(N/N=C/c2c[nH]c3ccccc23)cc1,-139*
Cc1cc(-n2c(C)cc(C(=O)COc3ccccc3[N+](=O)[O-])c2C)no1,-68*
CCCNC(=O)Nc1nc2ccccc2s1,-118*
CCCCc1c(C)c(C#N)c2nc3ccccc3n2c1Cl,109
O=C(c1cc2cc([N+](=O)[O-])ccc2s1)N1CCCCC1,-71*
O=C1CSc2ccc(C(=O)NCCC3=CCCCC3)cc2N1,-104*
S=c1[nH]nc(-c2ccn[nH]2)n1-c1ccccc1Cl,-86*
CC(C)(C)c1ccc(OCc2nc(-c3ccccn3)no2)c(Br)c1,-190*
COc1ccc2c(c1OC)CN1CCc3cc4c(cc3[C@@H]1[C@@H]2O)OCO4,-69*
c1ccc2[nH]c(NN=C3CCCCCC3)nc2c1,-114*
Cc1cc(NC(=O)c2noc3c2CCc2ccccc2-3)no1,-77*
